# Source: publication PMC11006913
# Changes are numbered by the printed parent chain.
# Experiments:
# Assay in all cases: PBM; 200 nM protein, PBS
# Details in all cases: dsDNA, one strand shown
# HOXB6 [1] = molecular target: HOXB6 (Homo sapiens, UniProt P17509 132-218, K202E)
# HOXA4 [2] = molecular target: HOXA4 (Homo sapiens, UniProt Q00056 201-287, R217L)
# HOXB6 [3] = molecular target: HOXB6 (Homo sapiens, UniProt P17509 132-218)
# VENTX = molecular target: T1, VENTX (Homo sapiens, UniProt O95231 78-163)
# T1 sequence: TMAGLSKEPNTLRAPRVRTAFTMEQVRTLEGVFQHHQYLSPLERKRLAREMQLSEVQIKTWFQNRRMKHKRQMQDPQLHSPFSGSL
# VAX1 [4] = molecular target: VAX1 (Homo sapiens, UniProt Q5SQQ9 86-172)
# Sequence of VAX1 (Homo sapiens, UniProt Q5SQQ9 86-172) (Q5SQQ9 86-172): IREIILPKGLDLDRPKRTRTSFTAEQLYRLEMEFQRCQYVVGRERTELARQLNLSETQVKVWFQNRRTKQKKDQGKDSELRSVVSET
# VAX1 [5] = molecular target: VAX1 (Homo sapiens, UniProt Q5SQQ9 86-172, T142I)
# Sequence of VAX1 (Homo sapiens, UniProt Q5SQQ9 86-172, T142I) (Q5SQQ9 86-172 T142I): as the sequence (Q5SQQ9 86-172) above, with T57I counted along it
# VAX1 [6] = molecular target: VAX1 (Homo sapiens, UniProt Q5SQQ9 86-172, K157R)
# Sequence of VAX1 (Homo sapiens, UniProt Q5SQQ9 86-172, K157R) (Q5SQQ9 86-172 K157R): as the sequence (Q5SQQ9 86-172) above, with K72R counted along it
# HOXA4 [7] = molecular target: HOXA4 (Homo sapiens, UniProt Q00056 201-287, W262R)
# Sequence of HOXA4 (Homo sapiens, UniProt Q00056 201-287, W262R) (Q00056 201-287 W262R): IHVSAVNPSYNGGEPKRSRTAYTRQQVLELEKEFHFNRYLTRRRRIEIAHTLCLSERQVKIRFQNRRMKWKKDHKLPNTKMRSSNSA
# HOXA4 [8] = molecular target: HOXA4 (Homo sapiens, UniProt Q00056 201-287)
# Sequence of HOXA4 (Homo sapiens, UniProt Q00056 201-287) (Q00056 201-287): as the sequence (Q00056 201-287 W262R) above, with R62W counted along it
# HOXB9 [9] = molecular target: HOXB9 (Homo sapiens, UniProt P17482 171-250, T197M)
# Sequence of HOXB9 (Homo sapiens, UniProt P17482 171-250, T197M) (P17482 171-250 T197M): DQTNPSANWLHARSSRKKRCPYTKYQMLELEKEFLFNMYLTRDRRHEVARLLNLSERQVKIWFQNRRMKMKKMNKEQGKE
# HOXC9 [10] = molecular target: HOXC9 (Homo sapiens, UniProt P31274 178-260, K195R)
# Sequence of HOXC9 (Homo sapiens, UniProt P31274 178-260, K195R) (P31274 178-260 K195R): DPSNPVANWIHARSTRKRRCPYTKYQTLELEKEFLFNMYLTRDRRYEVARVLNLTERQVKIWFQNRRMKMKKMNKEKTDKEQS
# HOXB9 [11] = molecular target: HOXB9 (Homo sapiens, UniProt P17482 171-250)
# Sequence of HOXB9 (Homo sapiens, UniProt P17482 171-250) (P17482 171-250): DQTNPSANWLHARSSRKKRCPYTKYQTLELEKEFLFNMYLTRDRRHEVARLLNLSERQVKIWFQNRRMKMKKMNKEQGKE
# HOXC9 [12] = molecular target: HOXC9 (Homo sapiens, UniProt P31274 178-260)
# Sequence of HOXC9 (Homo sapiens, UniProt P31274 178-260) (P31274 178-260): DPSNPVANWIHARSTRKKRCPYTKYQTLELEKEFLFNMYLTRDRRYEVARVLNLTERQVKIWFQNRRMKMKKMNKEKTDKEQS
# HOXC9 [13] = molecular target: HOXC9 (Homo sapiens, UniProt P31274 178-260, R193K)
# Sequence of HOXC9 (Homo sapiens, UniProt P31274 178-260, R193K) (P31274 178-260 R193K): as the sequence (P31274 178-260) above, with R16K counted along it
# HOXB9 [14] = molecular target: HOXB9 (Homo sapiens, UniProt P17482 171-250, R186Q)
# Sequence of HOXB9 (Homo sapiens, UniProt P17482 171-250, R186Q) (P17482 171-250 R186Q): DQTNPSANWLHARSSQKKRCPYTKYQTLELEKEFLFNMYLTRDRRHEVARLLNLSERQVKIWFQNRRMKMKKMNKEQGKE
# HOXC9 [15] = molecular target: HOXC9 (Homo sapiens, UniProt P31274 178-260, R222W)
# Sequence of HOXC9 (Homo sapiens, UniProt P31274 178-260, R222W) (P31274 178-260 R222W): as the sequence (P31274 178-260) above, with R45W counted along it
# SIX6 [16] = molecular target: T2, SIX6 (Homo sapiens, UniProt O95475 114-200, H141N)
# T2 sequence: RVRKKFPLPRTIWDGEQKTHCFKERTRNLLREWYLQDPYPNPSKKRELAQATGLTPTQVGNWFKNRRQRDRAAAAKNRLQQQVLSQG
# SIX6 [17] = molecular target: T3, SIX6 (Homo sapiens, UniProt O95475 114-200, L143I)
# T3 sequence: T2 sequence with N28H, L30I
# SIX6 [18] = molecular target: T4, SIX6 (Homo sapiens, UniProt O95475 114-200, T165A)
# T4 sequence: T2 sequence with N28H, T52A
# SIX6 [19] = molecular target: T5, SIX6 (Homo sapiens, UniProt O95475 114-200)
# T5 sequence: T2 sequence with N28H
# Sequence of HOXB6 (Homo sapiens, UniProt P17509 132-218, K202E) (P17509 132-218 K202E): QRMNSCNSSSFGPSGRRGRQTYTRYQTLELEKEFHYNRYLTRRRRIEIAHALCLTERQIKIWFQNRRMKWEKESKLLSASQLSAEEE
# Sequence of HOXA4 (Homo sapiens, UniProt Q00056 201-287, R217L) (Q00056 201-287 R217L): as the sequence (Q00056 201-287 W262R) above, with R17L, R62W counted along it
# Sequence of HOXB6 (Homo sapiens, UniProt P17509 132-218) (P17509 132-218): as the sequence (P17509 132-218 K202E) above, with E71K counted along it
sequence,measurement,setting,value
AATTAACT,binding signal,HOXB6 [1],"9.99 upbm affinity estimate (log intensity, higher = more binding, comparable within an allelic series)"
same,binding signal,HOXA4 [2],"12.1 upbm affinity estimate (log intensity, higher = more binding, comparable within an allelic series)"
same,binding signal,HOXB6 [3],"11.6 upbm affinity estimate (log intensity, higher = more binding, comparable within an allelic series)"
AATTAGTG,binding signal,VENTX,"12.3 upbm affinity estimate (log intensity, higher = more binding, comparable within an allelic series)"
same,binding signal,VAX1 [4],"12.8 upbm affinity estimate (log intensity, higher = more binding, comparable within an allelic series)"
same,binding signal,VAX1 [5],"12.6 upbm affinity estimate (log intensity, higher = more binding, comparable within an allelic series)"
same,binding signal,VAX1 [6],"12.8 upbm affinity estimate (log intensity, higher = more binding, comparable within an allelic series)"
CCGAGCGG,binding signal,HOXA4 [7],"9.72 upbm affinity estimate (log intensity, higher = more binding, comparable within an allelic series)"
same,binding signal,HOXA4 [2],"9.78 upbm affinity estimate (log intensity, higher = more binding, comparable within an allelic series)"
same,binding signal,HOXA4 [8],"9.77 upbm affinity estimate (log intensity, higher = more binding, comparable within an allelic series)"
AATTAGTA,binding signal,HOXB6 [1],"9.94 upbm affinity estimate (log intensity, higher = more binding, comparable within an allelic series)"
same,binding signal,HOXB6 [3],"11.3 upbm affinity estimate (log intensity, higher = more binding, comparable within an allelic series)"
AATTAGCC,binding signal,VAX1 [4],"12.7 upbm affinity estimate (log intensity, higher = more binding, comparable within an allelic series)"
same,binding signal,VAX1 [5],"12.1 upbm affinity estimate (log intensity, higher = more binding, comparable within an allelic series)"
same,binding signal,VAX1 [6],"12.1 upbm affinity estimate (log intensity, higher = more binding, comparable within an allelic series)"
AATTAAAT,binding signal,HOXB9 [9],"10 upbm affinity estimate (log intensity, higher = more binding, comparable within an allelic series)"
same,binding signal,HOXC9 [10],"12.5 upbm affinity estimate (log intensity, higher = more binding, comparable within an allelic series)"
same,binding signal,HOXB9 [11],"11.8 upbm affinity estimate (log intensity, higher = more binding, comparable within an allelic series)"
same,binding signal,HOXC9 [12],"12.5 upbm affinity estimate (log intensity, higher = more binding, comparable within an allelic series)"
same,binding signal,HOXC9 [13],"12.6 upbm affinity estimate (log intensity, higher = more binding, comparable within an allelic series)"
same,binding signal,HOXB9 [14],"11.5 upbm affinity estimate (log intensity, higher = more binding, comparable within an allelic series)"
same,binding signal,HOXC9 [15],"11.2 upbm affinity estimate (log intensity, higher = more binding, comparable within an allelic series)"
AATTAACG,binding signal,HOXA4 [2],"12.1 upbm affinity estimate (log intensity, higher = more binding, comparable within an allelic series)"
CAATTACA,binding signal,HOXB6 [1],"9.87 upbm affinity estimate (log intensity, higher = more binding, comparable within an allelic series)"
same,binding signal,HOXB6 [3],"11.4 upbm affinity estimate (log intensity, higher = more binding, comparable within an allelic series)"
CAATTACG,binding signal,HOXA4 [7],"10.4 upbm affinity estimate (log intensity, higher = more binding, comparable within an allelic series)"
same,binding signal,HOXA4 [2],"11.6 upbm affinity estimate (log intensity, higher = more binding, comparable within an allelic series)"
same,binding signal,HOXA4 [8],"13.1 upbm affinity estimate (log intensity, higher = more binding, comparable within an allelic series)"
same,binding signal,VAX1 [6],"12.3 upbm affinity estimate (log intensity, higher = more binding, comparable within an allelic series)"
CAATTATA,binding signal,HOXB9 [9],"10.1 upbm affinity estimate (log intensity, higher = more binding, comparable within an allelic series)"
same,binding signal,HOXC9 [10],"12.5 upbm affinity estimate (log intensity, higher = more binding, comparable within an allelic series)"
same,binding signal,HOXB6 [1],"10 upbm affinity estimate (log intensity, higher = more binding, comparable within an allelic series)"
same,binding signal,HOXA4 [2],"12 upbm affinity estimate (log intensity, higher = more binding, comparable within an allelic series)"
same,binding signal,HOXB6 [3],"11.9 upbm affinity estimate (log intensity, higher = more binding, comparable within an allelic series)"
CCCAGGCG,binding signal,HOXC9 [10],"9.48 upbm affinity estimate (log intensity, higher = more binding, comparable within an allelic series)"
same,binding signal,HOXC9 [12],"9.7 upbm affinity estimate (log intensity, higher = more binding, comparable within an allelic series)"
same,binding signal,HOXC9 [13],"9.62 upbm affinity estimate (log intensity, higher = more binding, comparable within an allelic series)"
same,binding signal,HOXC9 [15],"9.63 upbm affinity estimate (log intensity, higher = more binding, comparable within an allelic series)"
AATTAGCG,binding signal,VENTX,"12.3 upbm affinity estimate (log intensity, higher = more binding, comparable within an allelic series)"
same,binding signal,VAX1 [4],"12.6 upbm affinity estimate (log intensity, higher = more binding, comparable within an allelic series)"
same,binding signal,VAX1 [5],"12.4 upbm affinity estimate (log intensity, higher = more binding, comparable within an allelic series)"
same,binding signal,VAX1 [6],"12.5 upbm affinity estimate (log intensity, higher = more binding, comparable within an allelic series)"
CCAATTAC,binding signal,HOXB9 [11],"10.9 upbm affinity estimate (log intensity, higher = more binding, comparable within an allelic series)"
same,binding signal,HOXB9 [14],"10.6 upbm affinity estimate (log intensity, higher = more binding, comparable within an allelic series)"
CCTTCGAG,binding signal,HOXB9 [9],"8.5 upbm affinity estimate (log intensity, higher = more binding, comparable within an allelic series)"
same,binding signal,HOXB9 [11],"8.46 upbm affinity estimate (log intensity, higher = more binding, comparable within an allelic series)"
same,binding signal,HOXB9 [14],"8.5 upbm affinity estimate (log intensity, higher = more binding, comparable within an allelic series)"
CCAATTAG,binding signal,VENTX,"13.1 upbm affinity estimate (log intensity, higher = more binding, comparable within an allelic series)"
same,binding signal,VAX1 [4],"13.1 upbm affinity estimate (log intensity, higher = more binding, comparable within an allelic series)"
same,binding signal,VAX1 [5],"12.6 upbm affinity estimate (log intensity, higher = more binding, comparable within an allelic series)"
same,binding signal,VAX1 [6],"12.9 upbm affinity estimate (log intensity, higher = more binding, comparable within an allelic series)"
AATTAAGC,binding signal,VAX1 [5],"12.3 upbm affinity estimate (log intensity, higher = more binding, comparable within an allelic series)"
GCCAATTA,binding signal,VENTX,"12.5 upbm affinity estimate (log intensity, higher = more binding, comparable within an allelic series)"
same,binding signal,VAX1 [4],"12.8 upbm affinity estimate (log intensity, higher = more binding, comparable within an allelic series)"
same,binding signal,VAX1 [5],"12.4 upbm affinity estimate (log intensity, higher = more binding, comparable within an allelic series)"
same,binding signal,VAX1 [6],"12.6 upbm affinity estimate (log intensity, higher = more binding, comparable within an allelic series)"
GGAGCGCA,binding signal,SIX6 [16],"8.88 upbm affinity estimate (log intensity, higher = more binding, comparable within an allelic series)"
same,binding signal,SIX6 [17],"8.85 upbm affinity estimate (log intensity, higher = more binding, comparable within an allelic series)"
same,binding signal,SIX6 [18],"8.96 upbm affinity estimate (log intensity, higher = more binding, comparable within an allelic series)"
same,binding signal,SIX6 [19],"8.87 upbm affinity estimate (log intensity, higher = more binding, comparable within an allelic series)"
GAGGGGGC,binding signal,HOXB9 [9],"8.48 upbm affinity estimate (log intensity, higher = more binding, comparable within an allelic series)"
same,binding signal,HOXB9 [11],"8.37 upbm affinity estimate (log intensity, higher = more binding, comparable within an allelic series)"
same,binding signal,HOXB9 [14],"8.62 upbm affinity estimate (log intensity, higher = more binding, comparable within an allelic series)"
GACAATTA,binding signal,HOXB9 [9],"9.97 upbm affinity estimate (log intensity, higher = more binding, comparable within an allelic series)"
same,binding signal,HOXB6 [1],"9.96 upbm affinity estimate (log intensity, higher = more binding, comparable within an allelic series)"
same,binding signal,HOXB6 [3],"11.7 upbm affinity estimate (log intensity, higher = more binding, comparable within an allelic series)"
CAATTAGG,binding signal,VENTX,"12.7 upbm affinity estimate (log intensity, higher = more binding, comparable within an allelic series)"
same,binding signal,VAX1 [4],"12.9 upbm affinity estimate (log intensity, higher = more binding, comparable within an allelic series)"
same,binding signal,VAX1 [5],"12.8 upbm affinity estimate (log intensity, higher = more binding, comparable within an allelic series)"
same,binding signal,VAX1 [6],"12.7 upbm affinity estimate (log intensity, higher = more binding, comparable within an allelic series)"
CGCAATTA,binding signal,HOXB6 [1],"9.82 upbm affinity estimate (log intensity, higher = more binding, comparable within an allelic series)"
same,binding signal,HOXB6 [3],"11.7 upbm affinity estimate (log intensity, higher = more binding, comparable within an allelic series)"
GCAGGCGC,binding signal,HOXA4 [7],"9.8 upbm affinity estimate (log intensity, higher = more binding, comparable within an allelic series)"
same,binding signal,HOXA4 [2],"9.64 upbm affinity estimate (log intensity, higher = more binding, comparable within an allelic series)"
same,binding signal,HOXA4 [8],"9.74 upbm affinity estimate (log intensity, higher = more binding, comparable within an allelic series)"
CCGAGACC,binding signal,HOXA4 [7],"9.83 upbm affinity estimate (log intensity, higher = more binding, comparable within an allelic series)"
same,binding signal,HOXA4 [2],"9.77 upbm affinity estimate (log intensity, higher = more binding, comparable within an allelic series)"
same,binding signal,HOXA4 [8],"9.83 upbm affinity estimate (log intensity, higher = more binding, comparable within an allelic series)"
CCTAGCTC,binding signal,HOXA4 [7],"9.86 upbm affinity estimate (log intensity, higher = more binding, comparable within an allelic series)"
same,binding signal,VENTX,"8.47 upbm affinity estimate (log intensity, higher = more binding, comparable within an allelic series)"
same,binding signal,HOXA4 [2],"9.83 upbm affinity estimate (log intensity, higher = more binding, comparable within an allelic series)"
same,binding signal,HOXA4 [8],"9.82 upbm affinity estimate (log intensity, higher = more binding, comparable within an allelic series)"
TCCCCCCA,binding signal,HOXA4 [7],"9.6 upbm affinity estimate (log intensity, higher = more binding, comparable within an allelic series)"
same,binding signal,HOXA4 [2],"9.7 upbm affinity estimate (log intensity, higher = more binding, comparable within an allelic series)"
same,binding signal,HOXA4 [8],"9.81 upbm affinity estimate (log intensity, higher = more binding, comparable within an allelic series)"
CCGCCCCC,binding signal,VENTX,"7.95 upbm affinity estimate (log intensity, higher = more binding, comparable within an allelic series)"
same,binding signal,HOXB6 [1],"8.84 upbm affinity estimate (log intensity, higher = more binding, comparable within an allelic series)"
same,binding signal,HOXB6 [3],"8.81 upbm affinity estimate (log intensity, higher = more binding, comparable within an allelic series)"
AATTATTA,binding signal,HOXB9 [9],"10.1 upbm affinity estimate (log intensity, higher = more binding, comparable within an allelic series)"
same,binding signal,HOXB6 [1],"10.1 upbm affinity estimate (log intensity, higher = more binding, comparable within an allelic series)"
same,binding signal,HOXA4 [2],"12 upbm affinity estimate (log intensity, higher = more binding, comparable within an allelic series)"
same,binding signal,HOXC9 [15],"11.1 upbm affinity estimate (log intensity, higher = more binding, comparable within an allelic series)"
same,binding signal,VAX1 [5],"12.3 upbm affinity estimate (log intensity, higher = more binding, comparable within an allelic series)"
same,binding signal,HOXB6 [3],"11.8 upbm affinity estimate (log intensity, higher = more binding, comparable within an allelic series)"
GCCCCCCA,binding signal,HOXA4 [7],"9.56 upbm affinity estimate (log intensity, higher = more binding, comparable within an allelic series)"
same,binding signal,HOXB6 [1],"8.7 upbm affinity estimate (log intensity, higher = more binding, comparable within an allelic series)"
same,binding signal,HOXA4 [2],"9.68 upbm affinity estimate (log intensity, higher = more binding, comparable within an allelic series)"
same,binding signal,HOXA4 [8],"9.71 upbm affinity estimate (log intensity, higher = more binding, comparable within an allelic series)"
same,binding signal,HOXB6 [3],"8.91 upbm affinity estimate (log intensity, higher = more binding, comparable within an allelic series)"
